Values joined by “and” are separate entries in the source; they are usually repeats but may differ in a detail not shown here. Identical values can stand only once. Records with an inconclusive call do not appear. Some compounds were tested as several samples or in several runs, with calls that do not always agree. Active and inactive are the calls of the source. Rule for the calls: active = hit-call score of the fitted dose curve at least 0.9, where 1 is the maximum; inconclusive = response in the unintended direction; inactive = score below 0.9.

Chain of Nuclear receptor subfamily 1 group I member 2 (Mus musculus) (O54915 whole entry, looked up): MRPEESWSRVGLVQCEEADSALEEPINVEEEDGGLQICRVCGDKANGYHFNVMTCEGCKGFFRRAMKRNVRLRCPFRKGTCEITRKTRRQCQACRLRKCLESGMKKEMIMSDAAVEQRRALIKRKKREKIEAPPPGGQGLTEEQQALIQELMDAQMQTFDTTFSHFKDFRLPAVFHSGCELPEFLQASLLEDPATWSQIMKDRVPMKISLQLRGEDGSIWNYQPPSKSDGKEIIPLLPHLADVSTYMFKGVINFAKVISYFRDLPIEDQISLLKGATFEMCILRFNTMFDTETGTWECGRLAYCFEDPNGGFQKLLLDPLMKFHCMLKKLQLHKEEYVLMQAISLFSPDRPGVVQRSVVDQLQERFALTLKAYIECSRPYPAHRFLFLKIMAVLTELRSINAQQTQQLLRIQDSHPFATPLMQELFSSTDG

One test deals with Nuclear receptor subfamily 1 group I member 2 (Mus musculus) (UniProt O54915). Briefly: ATG_mPXR_XSP2: Attagene TRANS-FACTORIAL Multi-Species (XSP1) HepG2 Assay for mouse Pregnane X Receptor (PXR) (AID 2283831). The essentials:
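Fluorescence signals from capillary electrophoresis of RT-PCR-amplified reporter mRNA give the readout, gain-of-signal versus DMSO. Transfected HepG2 cells, 24 h dosing, medium contained 3 nM 6-alpha-fluorotestosterone and 1.5 nM norgestrel.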
By AC50 is commonly meant the midpoint of the concentration-response curve, whichever way the signal moves. As for `C#C[C@]1(O)CC[C@H]2[C@@H]3CCC4=CC(=O)CC[C@@H]4[C@H]3CC[C@@]21C`, the AC50 was 529 nM (active).
For `Oc1cc2ccccc2c2ccccc12`, the compound was called inactive.
The same measure, in the same setting: the result for `O=C(O)Cc1cc(I)c(Oc2cc(I)c(O)c(I)c2)c(I)c1` reads “inactive”; that for `CCC(C)(C)C1CCC(O)CC1` (stereo not given), “inactive”.
The same measure, in the same setting: next, `c1ccc2c(c1)ccc1ccccc12`: “inactive”.
Still for that read-out and setting: next, `CCCOC(=O)c1ccc(O)cc1`: “inactive”.
`CCC(=C(c1ccc(O)cc1)c1ccc(OCCN(C)C)cc1)c1ccccc1`: the AC50 was 4.97 µM (active) and 6.16 µM (active).

In the next test the target is zebrafish Thyroid Hormone Receptor alpha (TRa), thraa (gene 30670) (UniProt Q98867). Briefly: ATG_zfTRa_XSP2: Attagene TRANS-FACTORIAL Multi-Species (XSP1) HepG2 Assay for zebrafish Thyroid Hormone Receptor alpha (TRa) (AID 2283832).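 Note: actives raise zebrafish TRa-Gal4 reporter transcript above DMSO baseline.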 In a few lines: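 Readout is reporter mRNA induction, quantified by RT-PCR and capillary electrophoresis with fluorescent labelling, after 24 h compound exposure of transiently transfected HepG2 cells carrying NR-Gal4 chimera reporters. Activity fitted upward relative to DMSO.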
Chain of zebrafish Thyroid Hormone Receptor alpha (TRa), thraa (gene 30670) (Q98867 whole entry, looked up, the tested form may be a part): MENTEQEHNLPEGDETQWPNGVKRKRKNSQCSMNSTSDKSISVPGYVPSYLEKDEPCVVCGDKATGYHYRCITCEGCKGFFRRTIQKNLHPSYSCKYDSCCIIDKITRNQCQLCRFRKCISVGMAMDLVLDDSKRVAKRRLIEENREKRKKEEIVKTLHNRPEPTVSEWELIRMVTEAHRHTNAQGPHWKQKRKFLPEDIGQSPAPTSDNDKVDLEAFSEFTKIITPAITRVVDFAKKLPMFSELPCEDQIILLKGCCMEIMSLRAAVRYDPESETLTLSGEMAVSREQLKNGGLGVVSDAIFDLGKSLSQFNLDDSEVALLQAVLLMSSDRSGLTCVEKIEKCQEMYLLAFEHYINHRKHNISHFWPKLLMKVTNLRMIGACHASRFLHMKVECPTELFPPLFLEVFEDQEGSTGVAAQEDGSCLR
As to `Oc1cc2ccccc2c2ccccc12`, the AC50 is 10.6 µM (active) and the outcome was inactive.
As for `O=C(O)Cc1cc(I)c(Oc2cc(I)c(O)c(I)c2)c(I)c1`, the AC50 is 123 nM (active) and 54.3 nM (active).
Turning to `CCC(C)(C)C1CCC(O)CC1` (stereo not given), the result was inactive.
On to `CCCOC(=O)c1ccc(O)cc1`, for which the call was inactive.
On the same count and under the same terms, the result for `O=c1c(-c2ccc(O)cc2)coc2cc(O)ccc12` reads “inactive”.
On to `CCC(=C(c1ccc(O)cc1)c1ccc(OCCN(C)C)cc1)c1ccccc1`, for which the AC50 is 11.6 µM (active) and the compound was called inactive.

For the origin of these results see PubChem BioAssay (EPA / NIEHS).
